Measured values: PubChem BioAssay AID435019 (Southern Research Specialized Biocontainment Screening …, 2010)
Out of some 2,300 compounds screened, about 1,200 (52%) were called active. The set was probably picked from earlier hits. The list shows a part of the results. Potency and affinity values are given separately. A number with no mark means an inactive call. The rule behind the calls is not given here.

test: mammalian cell cytotoxicity, dose response, cytotoxicity control for M. tuberculosis inhibitor project (AID 435019); conditions: cytotoxicity counter-screen; series mostly up to 40 µM; viability: at the top concentration;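 note: 0% = background wells and 100% = vehicle-treated cells; lower values mean fewer viable cells so more cytotoxicity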

Structure (SMILES) | viability [%]
Cc1ccc(C)c(C2C(=O)c3ccccc3C2=O)c1 | 99.8
NN(Cc1ccccc1)C(=S)Nc1ccc(Cl)c(Cl)c1 | 87.4
C=C(C)C1Cc2c(C)nn(-c3nc(C)cc(C)n3)c2C1 (stereo not given) | 82.5
O=C(/C=C/c1ccccc1)N1CCN(CCN2C(=O)c3cccc4cccc(c34)C2=O)CC1 | 84.9
COc1ccc(C(=O)NNc2ccccc2)cc1OC | 86.6
O=C(CSC1=Nc2ccccc2C2=NC(c3ccccc3)C(=O)N12)NC1CCCCC1 (stereo not given) | 92.2
CN1C(=O)CC(c2ccccc2)C1=O (stereo not given) | 95.7
c1ccc(NNC2=NCCCCC2)cc1 | 94.5
COC(=O)c1ccc(NC(=S)NC(=O)C2CCC2)cc1 | 96.1
COc1cc(/C=C/c2cc[n+](C)cc2)ccc1OCC(=O)Nc1ccc(Cl)c(Cl)c1 | 96
CC1(c2ccc(Cl)c(Cl)c2)NC(=S)N2C1NC(=S)N2c1ccccc1 (stereo not given) | 91.4
Cc1cc(-c2ccc(Cl)cc2)c2cnn(C(C)C)c2n1 | 88.4
Cc1ccc(-c2nc3ccsc3c(=O)o2)cc1 | 88.2
COC(=O)C(C)Oc1ccc(-c2nccc(-c3ccccn3)n2)cc1 (stereo not given) | 102
CCCCSCCCNC(=O)c1cn(CC)c2ccc(S(=O)(=O)N3CCOCC3)cc2c1=O | 92.9
COc1ccc(C(=O)C[n+]2ccc3c(c2)nc(-c2cc(OC)c(OC)cc2OC)n3C)cc1 | 101
Nc1nc(CN2CCN(c3ccccc3F)CC2)nc(N2CCCc3ccccc32)n1 | 91.2
CCCc1cc(-c2nc(-c3ccc(Br)cc3)cs2)ccn1 | 87.4
CC(=O)c1cccc(NC(=O)C2C3C=CC(C3=C(c3ccccc3)c3ccccc3)C2C(=O)O)c1 (stereo not given) | 95.7
COc1cccc(C(=O)NC2CC3CCCC(C2)N3CC(=O)Nc2ccc(N(C)C)cc2)c1 (stereo not given) | 82.4
CCOc1ccc(NC(=O)CSc2nc(O)c(C)c(=O)n2-c2ccc(F)cc2)cc1 | 91.2
Cc1ccc2c(c1)c1c3n2CCN=C3CCC1 | 87.1
CC(C)Nc1nc(NC(C)C)nc(N(C)N)n1 | 91.6
CCOc1cccc(C=Nc2cc(C)cc(C)c2O)c1O | 96.3

Structure (SMILES) | viability [%]
O=[N+]([O-])c1ccc(-c2ccc(/C=N/c3c(-c4ccco4)nc4ccccn34)o2)cc1 | 90.6
O=[N+]([O-])c1cc(-c2ccc(/C=N\n3cnnc3)o2)cc([N+](=O)[O-])c1 | 91.3
CCCCCC1CC(CC(=O)NC(=S)Nc2ccc([N+](=O)[O-])cc2)C(=O)O1 (stereo not given) | 92.9
COc1ccc(-c2ccc(C#N)c(SCC(=O)OCc3ccccc3)n2)cc1OC | 88.4
CCOC(=O)C(C)Sc1ncnc2c1nnn2-c1ccc(F)cc1 (stereo not given) | 94.5
CC1(C)C2CCC1(C)C(OCC[N+](C)(C)CC(=O)OC1CCCCC1)C2 (stereo not given) | 101
CC(=O)CCSc1ncnc2sc(-c3ccccc3)cc12 | 89.4
Nn1c(SCc2ccccc2)nc2ccccc21 | 91.9
COC(=O)CCc1nc2c(C#N)c(-c3ccc(Cl)cc3)ccn2n1 | 99.9
CC(C)(C)c1ccc(OCCCC(=O)NC2=NCCS2)cc1 | 84.5
CCOC(=O)c1sc2nc(C)nc(SC(C)C(=O)N(C)c3ccccc3)c2c1C (stereo not given) | 83.9
O=C(CCCC(=O)OCC(=O)c1cccs1)Nc1ccc(Oc2ccccc2)cc1 | 99.9
CCc1cc2c(=O)n(C(C)C(=O)OC3CCCCC3)cnc2s1 (stereo not given) | 94
COc1ccc(N(CC(=O)Nc2ccccc2C(N)=O)S(=O)(=O)c2ccc(C)c([N+](=O)[O-])c2)cc1 | 82.1
Cc1ccc(S(=O)(=O)NNC(=O)c2cc([N+](=O)[O-])c(C)c([N+](=O)[O-])c2)cc1 | 94
CCc1cccc2c(=O)c(C(=O)N3CCOCC3)c[nH]c12 | 98.5
COc1ccc(N=Cc2ccc(CNS(=O)(=O)c3ccc(Cl)cc3)o2)cc1 | 95.1
CN(C)c1ccc(CNC2C3CC4CC(C3)CC2C4)cc1 (stereo not given) | 82.2
CCOc1ccccc1NC(=O)C12CC3CC(C1)CC(c1ccc(C)cc1)(C3)C2 | 90.9
CCCCCCCCCCNC(=O)C(=O)Nc1ccccn1 | 98.7
C[C@H](O)[C@H](O)[C@H]1CNc2nc(N)[nH]c(=O)c2N1 | 92.3
Cc1cc(C)cc(NC(=O)CCc2ccc(C)o2)c1 | 99.8
O=C(NC1CCCCC1)C1CC(=O)N(c2cccc([N+](=O)[O-])c2)C1 (stereo not given) | 97
Cc1cc(C(=O)COC(=O)C2=COCCO2)c(C)n1-c1cccc(F)c1 | 88

Structure (SMILES) | viability [%]
CC(=O)OC1=Cc2c(ccc3ccc(=O)oc23)OC1(C)C | 92.1
COc1ccc(/C(O)=C/Sc2nnc(Cc3ccccc3)o2)cc1 | 102
COc1ccc(NCc2nnc(SCC(=O)c3ccc(OC)cc3)o2)cc1 | 91.7
Nc1ccc2c(c1)nnn2-c1ccccc1 | 92.9
COc1cc(/C=C(\C#N)c2nc3c(s2)CC(C)CC3)ccc1O (stereo not given) | 82.1
CCC[C@@H]1C[C@@H](C(=O)NC(C(C)Cl)[C@H]2O[C@H](SC)[C@H](O)[C@@H](O)[C@H]2O)N(C)C1 (stereo not given in full) | 101
Nc1ccc(Oc2ccc3c(c2)OCO3)cc1 | 91.1
O=C1NN(c2ccc(Br)cc2)C(=O)/C1=C\c1ccc(O)cc1O | 94.3
COc1ccccc1NC(=O)CN1CCN(CC(=O)Nc2ccc3c(c2)OCO3)CC1 | 91.8
C=CCOc1ccc(C2=NOC(C(=O)Nc3ccc4c(c3)OCCO4)C2)cc1 (stereo not given) | 102
Nc1ncc2[nH]cnc2n1 | 96.1
C[C@]12C=CC(=O)C=C1CC[C@@H]1C2=CC[C@]2(C)[C@@H](C(=O)CN3CCN(c4cc(N5CCCC5)nc(N5CCCC5)n4)CC3)CC[C@@H]12 | 86.1
COc1ccc(/C=N/Nc2nncn2N)cc1Br | 100
CCOC(=O)CSc1snnc1-c1ccccc1 | 95.3
CCc1ccc(CCOc2ccc(CC3SC(=O)NC3=O)cc2)nc1 (stereo not given) | 97.5
Cc1cc(C)n(C(=O)c2ccc([N+](=O)[O-])cc2[N+](=O)[O-])n1 | 93.6
Cc1ccc(NC(=O)c2ccc(CSc3nnc(C)s3)cc2)c(C)c1 | 90.1
COC(=O)c1cc(NC(=O)c2c(F)c(F)c(F)c(F)c2F)cc(C(=O)OC)c1 | 80.9
C=CC[n+]1ccn(-c2nc3ccccc3nc2[N-]S(=O)(=O)c2cccs2)c1 | 101
C/C(CC(=O)Nc1ccc2c(c1)OCCO2)=N\NC(=O)c1ccccc1F | 84.3
N#CC(C(=O)NCc1ccco1)c1nc2ccccc2nc1N1CCOCC1 (stereo not given) | 85.7
CCOC(=O)C1CCN(c2nc3cc(OC)ccc3cc2C#N)CC1 | 94
